In PubChem BioAssay (NCI):
This is part of a sample that, as a whole, favours compounds with a hit. Of some 83,000 tested, about 20% had one in any assay.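 Percent growth is the endpoint: 0 to 100 indicates growth inhibition (40 means 60% inhibition), 0 means no net growth, and negative values indicate cell death.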 Activity calls are given as the source filed them. How the source made its calls: active means growth percent below 10; inactive means the rest.

What follows are compounds tested on HL-60(TB) leukemia (assay: NCI-60 one-dose screen, 48 h (100 = growth as untreated, 0 = no growth, -100 = all killed)). Conditions: 10 µM unless noted.

How did the growth turn out when `COc1cc(Cl)cc(-c2nn(C(=O)NS(=O)(=O)c3ccc(Cl)cc3)cc2-c2ccncc2)c1` was run?
Its growth is 94.8% (inactive).

For `O=C(NC(Cc1ccc(O)cc1)C(=O)N=Nc1c(O)[nH]c2ccccc12)c1ccccc1` (stereo not given), which growth is on record?
Its growth is 101% (inactive).

With `Nc1nc2c(ncn2[C@@H]2O[C@H](CS)[C@@H](O)[C@H]2O)c(=O)[nH]1` as the compound, how does the growth read?
The growth was 101% (inactive).

With `COc1ccc(Cc2cc(-c3ccccc3C)n[nH]c2=O)cc1` as the compound, how does the growth read?
Its growth is 92.4% (inactive).

Which growth does the source give for `Cn1cnc(-c2cc3nccc(Oc4ccc(NC(=S)NC(=O)Cc5ccccc5)cc4F)c3s2)c1` here?
Its growth is 80% (inactive).

`CC(C)(N)COS(=O)(=O)O` was tested. Which growth did it give?
Its growth is 94.4% (inactive).

How did the growth turn out when `NC(=O)NS(=O)(=O)c1ccc(N2N=C(C(F)(F)F)CC2c2cc(C(F)(F)F)cc(C(F)(F)F)c2)cc1` (stereo not given) was run?
The growth was 38.7% (inactive).

`COc1ccc2oc(=O)cc(Cn3cc(Cn4cnc5c4c(=O)n(C)c(=O)n5C)nn3)c2c1` was tested. Which growth did it give?
The growth was 107% (inactive).

Which growth does the source give for `CN1CCCC1=Nc1ccccc1` here?
The growth was 93.3% (inactive).

Which growth does the source give for `Cn1c(=O)c2[nH]c(CCCc3nc4c([nH]3)c(=O)n(C)c(=O)n4C)nc2n(C)c1=O` here?
Its growth is 109% (inactive).

With `CCc1nnc(NC(=O)c2nnn(-c3ccccc3)c2-c2ccco2)s1` as the compound, how does the growth read?
The growth was 79.9% (inactive).

How did the growth turn out when `COC(=O)[C@]12CC[C@@H](C)[C@H](C)[C@@H]1C1=CC[C@@H]3[C@@]4(C)C[C@@H](OC(=O)/C=C/c5ccccc5)[C@H](O)[C@@](C)(CO)[C@@H]4[C@H](O)C[C@@]3(C)[C@]1(C)CC2` was run?
Its growth is -20.6% (active).

With `Cn1c2ccc(Cl)cc2c2nn(C(=O)c3ccccc3)c(=O)nc21` as the compound, how does the growth read?
The growth was 113% (inactive).

For `O=C1CNCCN1`, which growth is on record?
Its growth is 99.5% (inactive).

For `O=C(NNC(=S)Nc1ccccc1)c1ccc(Nc2ncnc3c2cnn3-c2cccc(Br)c2)cc1`, which growth is on record?
The growth was 111% (inactive).

Which growth does the source give for `C=CC(=O)N[C@H](Cc1ccc(-c2cc(Cl)cc(Cl)c2)cc1)[C@H](O)[C@@H](O)C(=O)O` here?
The growth was 109% (inactive).

Which growth does the source give for `COC(/C=C/c1ccc([N+](=O)[O-])cc1)OC` here?
The growth was 42% (inactive).

How did the growth turn out when `COc1cc(C(=O)O/N=C(\N)Cc2cccc3ccccc23)cc(OC)c1OC` was run?
Its growth is -37.4% (active).

With `FCc1ncc(-c2ccc(C(F)(F)F)cc2)c(NC2CCCCCC2)n1` as the compound, how does the growth read?
The growth was -25.6% [100 µM] (active).

`CCOC(=O)c1cc(C(=O)c2cc(OC)c(OC)c(OC)c2)n2nc(C)ccc12` was tested. Which growth did it give?
Its growth is -24.2% (active).

Which growth does the source give for `CCCCCCCCCc1cc(CN2CCCCC2)c(O)c(CN2CCCCC2)c1` here?
The growth was 60.7% (inactive).

Which growth does the source give for `O=C(/C=C/c1cccc(Nc2ccnc3cc(Cl)ccc23)c1)c1ccc(Cl)cc1` here?
The growth was 47.6% (inactive).

Which growth does the source give for `CC1(c2ccccc2)OC1C(=O)O` (stereo not given) here?
Its growth is 103% (inactive).

With `NC(=S)N/N=C\c1nccc2c(N)cccc12` as the compound, how does the growth read?
The growth was -10.4% (active).

Which growth does the source give for `CC1=C(CCC(C)NCc2ccc(OCCCN3CCCCC3)cc2)C(C)(C)CCC1` (stereo not given) here?
The growth was -68.7% (active).

Which growth does the source give for `CN1C[C@@H](c2ccc(Cl)cc2)[C@]2(NC(=S)N(c3ccc(F)c(Cl)c3)C2=O)[C@@]12C(=O)NC1C=CC(Cl)=C[C@H]12` (stereo not given in full) here?
Its growth is -17.9% (active).

How did the growth turn out when `CCN1C(=O)N(CC)C2C1NN=c1s/c(=C\c3ccc(F)cc3)c(=O)n12` (stereo not given) was run?
The growth was -47% (active).

`C[C@@H]1CN(c2nc3c(cc2F)c(=O)c(C(=O)O)cn3C(C)(C)C)C[C@H](C)N1` was tested. Which growth did it give?
Its growth is 97% (inactive).

`COC(=O)c1c(NC(=O)CSc2nnnn2-c2ccc(OC)cc2)sc(C)c1C` was tested. Which growth did it give?
Its growth is -6.74% (active).

With `O=C(N/N=C/c1ccc(Cl)cc1)c1ccc(NC(=O)c2ccccn2)cc1` as the compound, how does the growth read?
Its growth is 103% (inactive).

How did the growth turn out when `COC(=O)c1nc(=S)[nH]c(C(=O)OC)c1C(=O)c1ccc2ccccc2c1` was run?
The growth was 122% (inactive).

With `Clc1ccc(-c2nc(-c3ccco3)cn3ccnc23)cc1` as the compound, how does the growth read?
Its growth is 102% (inactive).

How did the growth turn out when `O=C1C=CC(=Nc2cc(Br)c(O)c(Br)c2)C=C1` was run?
The growth was 29.9% (inactive).

Which growth does the source give for `N#Cc1ccccc1OCC(=O)Nc1nc2c(s1)COc1ccccc1-2` here?
Its growth is 107% (inactive).

With `Cc1cccc2c(=O)c3c(sc12)c(NCCCNCCO)nc1ccccc13` as the compound, how does the growth read?
The growth was 14.6% (inactive).

With `COC(=O)[C@]1(C)CCC[C@]2(C)[C@H]3C[C@H]4C(C(C)C)=C[C@]3(CC[C@H]21)[C@@H]1C(=O)CC[C@H](OCCC#N)[C@@H]14` as the compound, how does the growth read?
Its growth is 113% (inactive).

With `O=c1[nH]cc(Nc2cc(Cl)c3nonc3c2[N+](=O)[O-])c(=O)[nH]1` as the compound, how does the growth read?
Its growth is 75.8% (inactive).

Which growth does the source give for `CSc1nc2c(c(=O)n1C)N=C1c3ccccc3C(=O)C1C(c1ccccc1)N2` (stereo not given) here?
The growth was 84.5% (inactive).

`CCCNC(=O)Oc1ccc(/C(=C(/C)Cc2ccc(OC)cc2)c2ccc(OCCN3CCCC3)cc2)cc1` was tested. Which growth did it give?
Its growth is 51.9% (inactive).

With `C/C=C/C=N/NC(=S)Nc1ccccc1` as the compound, how does the growth read?
The growth was 81.7% (inactive).
